# Hits are enriched below; roughly 10% of the tested compounds scored in any of these assays.
# Pf growth 48h = Primary qHTS for delayed death inhibitors of the malarial parasite plastid, 48 hour incubation; Potency, µM (top dose mostly 28.7 µM), for the others: top-dose activity change, negative = inhibition, actives largely listed as inhibitors; 310,000 tested, 5.9% active; P. falciparum luciferase growth in erythrocytes, 48 h; AID 504832, 2011; note: potency is the fitted concentration of half-maximal effect; % is set by controls: 0 for no effect and ±100 for the full control effect
#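 In quantitative HTS format, infected erythrocytes bearing luciferase-reporter parasites were treated for a single generation at 37 C. Luminescence after adding detection reagent served as the growth measure.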
# Pf growth 96h = Primary qHTS for delayed death inhibitors of the malarial parasite plastid, 96 hour incubation; P. falciparum luciferase reporter growth, 96 h; Potency, µM (top dose mostly 28.7 µM), inactives show at the top dose activity change, negative = inhibition, most hits filed as inhibitors; 320,000 tested, 6.9% active; note: potency is the fitted concentration of half-maximal effect; % is set by controls: 0 for no effect and ±100 for the full control effect
#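 P. falciparum expressing integrated firefly luciferase grown in erythrocytes (2% hematocrit, 0.05% parasitemia final) with compounds for 96 hours at 37 C, 5% CO2. Growth inhibition read as loss of luminescence after adding luciferase detection reagent.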
# SARS PLpro yeast-1 = qHTS of Yeast-based Assay for SARS-CoV PLP; S. cerevisiae expressing SARS-CoV PLpro, growth rescue; Potency, µM (highest dose often 32.9 µM), inactives show at the top dose activity, positive = growth rescue, hits mostly activators; 330,000 tested, 0.19% active; calls by dose curve; note: potency is the fitted concentration of half-maximal effect; 0% is about no effect; nearly all actives have a fitted effect of over 55% in size
# NS1 function inh = qHTS Assay for Inhibitors of Influenza NS1 Protein Function | 270,000 tested, 0.4% active | Potency, µM (titrated, usually from 46.1 µM), for the others: at the highest dose activity, positive = more growth; calls by dose curve; note: potency is the fitted concentration of half-maximal effect; actives are rising curves; nearly all actives have a fitted effect of over 50% in size
#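 Growth recovery, yeast-based: influenza A NS1 expressed in S. cerevisiae causes slow growth, and suppressors are detected by OD600. The parent strain without NS1 is used as positive control.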
# SARS PLpro yeast-2 = qHTS of Yeast-based Assay for SARS-CoV PLP: Hit Validation; shares compounds with SARS PLpro yeast-1; yeast expressing SARS-CoV PLpro, growth phenotype rescue; calls only; 1,000 tested, 19% active; call rule not given here
# CLK4 ADP-Glo = Confirmaiton Assay for Inhibitors of CDC-like Kinase 4 (ADP-Glo Assay). shares compounds with Pf growth 48h. recombinant Clk4, RS peptide, ADP-Glo luminescence. Potency, µM (doses to about 80 µM), without a hit: at the highest dose activity, negative = inhibition, actives largely listed as inhibitors. 65 tested, 80% active. AID 1969, 2009
# Target sequence (Q9HAZ1 whole entry, looked up): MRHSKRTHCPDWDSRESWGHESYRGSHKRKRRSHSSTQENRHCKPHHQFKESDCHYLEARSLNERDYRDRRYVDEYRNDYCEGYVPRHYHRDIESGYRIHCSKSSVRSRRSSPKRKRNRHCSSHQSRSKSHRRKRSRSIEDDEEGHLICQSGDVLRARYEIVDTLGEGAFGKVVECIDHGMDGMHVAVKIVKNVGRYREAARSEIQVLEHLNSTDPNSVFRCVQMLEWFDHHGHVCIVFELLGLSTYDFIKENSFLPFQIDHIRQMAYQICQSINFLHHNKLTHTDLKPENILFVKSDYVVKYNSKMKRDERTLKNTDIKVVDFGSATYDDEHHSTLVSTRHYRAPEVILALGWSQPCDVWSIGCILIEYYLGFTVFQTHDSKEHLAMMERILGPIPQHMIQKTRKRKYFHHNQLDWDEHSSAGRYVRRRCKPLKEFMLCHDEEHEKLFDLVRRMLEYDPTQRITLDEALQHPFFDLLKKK
# CLK4 ADP FP = Confirmation Assay for Inhibitors of CDC-like Kinase 4 (ADP-FP Assay); shares compounds with Pf growth 48h; recombinant Clk4, ADP Transcreener FP, RS peptide; Potency, µM (highest dose often 80 µM), for inactives: top-dose activity, negative = inhibition, most hits filed as inhibitors; 65 tested, 70% active
# Numbers without * were called inactive; i = inactive; ? = inconclusive; nt = no result given; + = active, no number; ! = not confirmed by another sample; [ ] = remark or other dose. Unless noted, calls come from the whole dose curve; as a rule, active = well fitted curve in the direction sought with a large enough effect; inconclusive = small, poorly fitted or top-dose-only effect, or another doubt; inactive = no such curve, though single readings can be large; an effect the other way counts as inactive or inconclusive.
SMILES,Pf growth 48h,Pf growth 96h,SARS PLpro yeast-1,NS1 function inh,CLK4 ADP-Glo,CLK4 ADP FP,others
C=CCN(CC=C)Cc1c(O)ccc2c(=O)c(-c3ccccc3)coc12,?,7%,-4%,0%,nt,nt,
CC(=O)NS(=O)(=O)c1ccc(NC(=O)c2oc3c(Cl)cccc3c2C)cc1,-12%,47%,0%,-2%,nt,nt,
COc1cccc(-c2ccc3ncnc(NCc4cc(C)cs4)c3c2)c1,6.6µM*,4.1µM*,6.3µM*!,nt,0.89µM*,1.3µM*,SARS PLpro yeast-2=i
O=C(c1ccccc1)n1c(=O)c(F)cn(COCCBr)c1=O,15%,-13%,-15%,-13%,nt,nt,
COC(=O)/C=C/c1cccc([C@H]2[C@@H]3C=CC[C@@H](C)[C@@H]3C(=O)N2Cc2ccccc2)c1,nt,nt,-28%,nt,nt,nt,
Cc1cccc(-c2ccc3ncnc(NCc4cccnc4)c3c2)c1,9.3µM*,?,6.3µM*!,nt,6.3µM*,10µM*,SARS PLpro yeast-2=i
CC(C)(C)OC(=O)N1CCC[C@H]1C(=O)OCC(=O)Nc1cc(S(C)(=O)=O)ccc1Cl,5%,-4%,0%,nt,nt,nt,
Cc1ccc2c(Cl)cc(Cl)c(OCC(=O)Nc3cccc(S(=O)(=O)N(C)C)c3)c2n1,8%,18%,-7%,-1%,nt,nt,
O=C(NN1C(=O)NC2(CCCCC2)C1=O)c1ccc(Cl)c(Cl)c1,-21%,10%,4%,nt,nt,nt,
CNC[C@@H]1Oc2ccc(NS(=O)(=O)c3ccc(OC)cc3)cc2CC(=O)N([C@H](C)CO)C[C@@H]1C,nt,nt,2%,nt,nt,nt,
Clc1cccc(-c2ccc3ncnc(NCc4cccs4)c3c2)c1,12µM*,3.3µM*,1%,nt,4µM*,7.9µM*,
COc1cccc(-c2ccc3ncnc(NCc4ccc5c(c4)OCO5)c3c2)c1,9.3µM*,7.4µM*,3%,nt,1.3µM*,2.2µM*,
Clc1cccc(-c2ccc3ncnc(NCc4ccc5c(c4)OCO5)c3c2)c1,6.6µM*,1.5µM*,-4%,nt,?,?,
Cc1cccc(CNc2ncnc3ccc(-c4cccnc4)cc23)c1,12µM*,6.6µM*,-3%,nt,2.8µM*,5µM*,
CCOC(=O)N1CCN(CCC(=O)Nc2ccccc2OC)CC1,14%,13µM*,?,5%,nt,nt,SARS PLpro yeast-2=i
Cc1csc(CNc2ncnc3ccc(-c4cccnc4)cc23)c1,?,10µM*,2%,nt,4.5µM*,11µM*,
Cc1csc(CNc2ncnc3ccc(-c4ccc5c(c4)OCCO5)cc23)c1,12µM*,?,-6%,nt,0.45µM*,0.56µM*,
Cc1cccc(CNc2ncnc3ccc(-c4ccoc4)cc23)c1,15µM*,8.3µM*,-4%,nt,0.25µM*,0.28µM*,
COc1cccc(N=CC2=C(O)CC(C)(C)CC2=O)c1,-7%,-8%,nt,30%,nt,nt,SARS PLpro yeast-2=i
Oc1ccc2n[nH]nc2c1,2%,-11%,?,27%,nt,nt,SARS PLpro yeast-2=i
CC(COC(=O)c1ccccc1)(COC(=O)c1ccccc1)/[N+]([O-])=C/c1ccccc1,13%,29%,?,-16%,nt,nt,SARS PLpro yeast-2=i
CC1C(OC(=O)CCC(=O)NC(C)(C)CO)O[C@H]2OC3(C)CC[C@H]4[C@H](C)CCC1C24OO3 (some centres not stated),?,?,-7%,-54%,nt,nt,
CCOC(=O)C1=C(C)OC(N)=C(C#N)C1c1ccc(C)s1 (configuration not stated),24%,?,0%,nt,nt,nt,
O=C(NCc1ccc(F)cc1)c1ccc(CS(=O)Cc2ccccc2Cl)o1 (configuration not stated),18%,4%,-4%,-15%,nt,nt,
Cc1cccc(-c2ccc3ncnc(NCc4cccs4)c3c2)c1,3.7µM*!,3.3µM*,6.3µM*!,nt,7.9µM*,16µM*,SARS PLpro yeast-2=i
CC(C)(C)c1ccc(C(=O)NCC(=O)NCC(C)(C)N2CCOCC2)cc1,11%,40%,5%,nt,nt,nt,
O=C(/C=C/c1ccccc1Cl)c1ccccc(=O)c1O,5.2µM*,3.7µM*,?,-55%,nt,nt,SARS PLpro yeast-2=+
CC(C)OC(=O)/C(=C/c1ccc2c(c1)c1ccccc1n2C)NC(=O)c1ccccc1,?,?,6%,21%,nt,nt,
N#Cc1cccc(S(=O)(=O)NNC(=O)C23CC4CC(CC(C4)C2)C3)c1,nt,nt,-8%,nt,nt,nt,
COc1ccccc1OCC(=O)Nc1ccccn1,189%,32%,-10%,-17%,nt,nt,

# High-throughput results as filed in PubChem BioAssay.
